The results in this text go back to ChEMBL document CHEMBL3988442, “University of Dundee, Small-Polar-MMV Screening Library” (2021).

Holding throughout (parameters): scale not given: direction of the effect not stated beside the values
Test [1] deals with Protein translocase subunit SecA (Escherichia coli (strain K12)) (UniProt P10408). As to the kind of experiment: Assay to Identify E. coli SecA ATPase Inhibitors. It is filed as functional. The conditions noted are these: 30 µM.
For test [2], the target named is T1, Ubiquitin-activating enzyme e1, putative (Leishmania donovani (strain BPK282A1)) (UniProt E9BSI1).
T1 sequence (whole entry): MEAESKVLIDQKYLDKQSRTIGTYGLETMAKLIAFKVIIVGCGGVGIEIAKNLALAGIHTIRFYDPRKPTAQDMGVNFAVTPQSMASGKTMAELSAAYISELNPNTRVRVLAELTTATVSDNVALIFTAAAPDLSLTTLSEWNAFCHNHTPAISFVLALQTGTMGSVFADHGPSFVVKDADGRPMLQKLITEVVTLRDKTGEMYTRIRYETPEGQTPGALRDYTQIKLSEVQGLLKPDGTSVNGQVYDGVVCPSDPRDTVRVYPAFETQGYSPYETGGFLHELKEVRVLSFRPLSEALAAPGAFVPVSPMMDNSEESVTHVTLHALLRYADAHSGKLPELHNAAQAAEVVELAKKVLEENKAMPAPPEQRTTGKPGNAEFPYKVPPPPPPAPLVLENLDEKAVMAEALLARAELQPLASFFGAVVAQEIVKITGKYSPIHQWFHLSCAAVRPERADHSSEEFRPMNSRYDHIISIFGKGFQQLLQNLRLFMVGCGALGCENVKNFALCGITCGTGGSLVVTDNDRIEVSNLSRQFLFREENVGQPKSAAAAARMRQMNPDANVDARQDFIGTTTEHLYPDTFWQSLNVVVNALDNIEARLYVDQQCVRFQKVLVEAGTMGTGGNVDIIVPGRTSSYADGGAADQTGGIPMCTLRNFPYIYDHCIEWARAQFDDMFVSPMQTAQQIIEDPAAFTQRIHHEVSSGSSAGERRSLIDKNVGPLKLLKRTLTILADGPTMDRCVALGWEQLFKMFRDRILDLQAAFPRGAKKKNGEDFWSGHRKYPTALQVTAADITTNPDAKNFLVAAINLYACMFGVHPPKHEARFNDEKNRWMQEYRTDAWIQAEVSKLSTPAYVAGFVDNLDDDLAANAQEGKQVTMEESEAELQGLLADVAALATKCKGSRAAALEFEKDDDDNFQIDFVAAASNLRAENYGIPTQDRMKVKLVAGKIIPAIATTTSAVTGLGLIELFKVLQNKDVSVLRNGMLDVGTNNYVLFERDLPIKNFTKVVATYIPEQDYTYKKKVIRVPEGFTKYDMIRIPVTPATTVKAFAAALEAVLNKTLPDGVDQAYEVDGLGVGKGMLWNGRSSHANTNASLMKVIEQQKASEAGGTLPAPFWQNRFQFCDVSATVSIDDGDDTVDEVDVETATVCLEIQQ
Nature of the test: Leishmania donovani Ubiquitin Activating Enzyme (LdE1). The test is classed as functional. As to conditions: 30 µM.

The target of test [3] is AMP-activated protein kinase, AMPK (Homo sapiens) (UniProt P54646+O43741+P54619+Q9UGJ0+Q9Y478+Q13131+Q9UGI9). Nature of the test: AMP-dependent Kinase enzyme assay. An in vitro enzyme assay that detects ADP turnover that is directly proportional to AMPK activity. This uses naive AMPK that is activated during the assay with MK-8722. The test is classed as functional. As to conditions: 30 µM.

For test [4], the target named is Sialic acid-binding Ig-like lectin 9 (Homo sapiens) (UniProt Q9Y336). As to the kind of experiment: Hs-Siglec9 ALPHAscreen SOP 20170721. As to conditions: 10 µM. (In general: Bead proximity is the source of the signal in Alpha formats.)
Chain of Sialic acid-binding Ig-like lectin 9 (Homo sapiens) (Q9Y336 whole entry): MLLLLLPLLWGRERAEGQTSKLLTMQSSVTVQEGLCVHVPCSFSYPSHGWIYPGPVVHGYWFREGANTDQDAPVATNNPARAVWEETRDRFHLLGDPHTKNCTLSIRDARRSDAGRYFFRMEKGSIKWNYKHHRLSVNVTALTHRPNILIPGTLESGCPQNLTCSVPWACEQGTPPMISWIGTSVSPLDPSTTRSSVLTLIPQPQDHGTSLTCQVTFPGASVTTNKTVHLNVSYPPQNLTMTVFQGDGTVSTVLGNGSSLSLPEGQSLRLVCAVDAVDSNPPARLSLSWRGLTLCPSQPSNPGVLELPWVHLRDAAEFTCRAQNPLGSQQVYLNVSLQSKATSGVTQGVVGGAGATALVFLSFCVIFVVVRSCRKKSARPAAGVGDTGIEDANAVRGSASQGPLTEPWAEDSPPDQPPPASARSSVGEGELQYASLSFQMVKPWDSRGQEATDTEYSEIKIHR
Test [5] concerns Trypanosoma cruzi. As to the kind of experiment: Trypanosoma cruzi phosphomannomutase and mannose-1-phosphate guanylyltransferase assay. It is filed as functional. As to conditions: 10 µM.
The target in test [6] is T2, Arginase-2, mitochondrial (Homo sapiens) (UniProt P78540).
T2 sequence (whole entry): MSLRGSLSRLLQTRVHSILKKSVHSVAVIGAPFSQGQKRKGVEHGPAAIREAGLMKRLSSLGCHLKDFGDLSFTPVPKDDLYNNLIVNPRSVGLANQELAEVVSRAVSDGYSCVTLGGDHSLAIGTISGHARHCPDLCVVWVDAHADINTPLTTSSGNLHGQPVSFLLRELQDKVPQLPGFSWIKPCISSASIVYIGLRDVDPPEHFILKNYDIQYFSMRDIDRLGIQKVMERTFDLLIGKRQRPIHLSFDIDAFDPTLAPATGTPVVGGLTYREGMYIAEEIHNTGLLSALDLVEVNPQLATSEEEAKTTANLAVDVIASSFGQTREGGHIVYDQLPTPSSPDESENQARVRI
Nature of the test: in vitro enzyme assay to detect the production of urea directly proportional to the activity of Arginase II. Note: in the data most compounds retested in dose-response had high values. As to conditions: 33.3 µM. It is filed as functional.

The target in test [7] is T3, Proteasome subunit beta (Trypanosoma cruzi) (UniProt O96673).
T3 sequence (whole entry): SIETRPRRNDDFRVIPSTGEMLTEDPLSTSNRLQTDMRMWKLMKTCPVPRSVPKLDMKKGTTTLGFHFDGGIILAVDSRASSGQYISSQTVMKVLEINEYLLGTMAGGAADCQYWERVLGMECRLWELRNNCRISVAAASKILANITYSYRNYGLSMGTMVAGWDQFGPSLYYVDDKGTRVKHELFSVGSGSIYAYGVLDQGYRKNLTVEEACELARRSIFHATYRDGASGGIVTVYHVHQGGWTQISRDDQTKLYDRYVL
As to the kind of experiment: Trypanosoma cruzi proteasome chymotrypsin-like activity (TcProtChymo) assay. Note: in the data most compounds retested in dose-response had high values. The test is classed as functional. As to conditions: 9.37 µM.

The species entered for test [8] is Homo sapiens. As to the kind of experiment: To identify inhibition of the IFN signalling (Jak-Stat) pathway via expression of an eGFP reporter gene under the control of an IFN-stimulated response element (ISRE) containing MxA promoter. The test is classed as functional. As to conditions: 30 µM. (Reporter assays use an easily measured gene product as a stand-in for the process of interest.)

Test [9] has as its target T4, Tyrosyl-tRNA synthetase, putative (Trypanosoma cruzi (strain CL Brener)) (UniProt Q4DSP6).
T4 sequence (whole entry): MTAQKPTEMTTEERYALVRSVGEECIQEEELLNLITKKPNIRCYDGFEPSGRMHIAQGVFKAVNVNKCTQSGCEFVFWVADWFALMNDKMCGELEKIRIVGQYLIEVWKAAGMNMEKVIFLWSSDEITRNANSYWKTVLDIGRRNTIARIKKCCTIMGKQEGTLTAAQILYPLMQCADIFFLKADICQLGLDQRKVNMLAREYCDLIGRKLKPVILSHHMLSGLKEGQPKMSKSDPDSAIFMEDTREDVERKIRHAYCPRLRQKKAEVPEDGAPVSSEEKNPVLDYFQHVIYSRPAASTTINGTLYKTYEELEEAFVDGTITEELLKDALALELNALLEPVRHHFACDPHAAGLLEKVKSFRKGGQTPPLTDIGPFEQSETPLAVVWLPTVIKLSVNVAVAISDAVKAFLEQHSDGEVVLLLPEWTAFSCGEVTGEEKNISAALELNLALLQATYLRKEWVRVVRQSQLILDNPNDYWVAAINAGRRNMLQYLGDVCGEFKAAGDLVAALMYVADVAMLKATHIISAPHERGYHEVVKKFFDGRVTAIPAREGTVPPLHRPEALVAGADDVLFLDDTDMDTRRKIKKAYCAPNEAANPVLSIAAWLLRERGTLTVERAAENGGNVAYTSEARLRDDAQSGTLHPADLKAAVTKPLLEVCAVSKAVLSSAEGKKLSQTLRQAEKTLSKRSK
As to the kind of experiment: Trypanosoma cruzi tyrosyl tRNA synthetase (TcYRS) _High Tyrosine SOP. Note: in the data most compounds retested in dose-response had high values. As to conditions: 30 µM. It is filed as functional.

Test [10] addresses T4, Tyrosyl-tRNA synthetase, putative (Trypanosoma cruzi (strain CL Brener)). As to the kind of experiment: Trypanosoma cruzi tyrosyl tRNA synthetase (TcYRS) SOP. It is filed as functional. The conditions noted are these: 30 µM.
Test [11] deals with Chromo domain-containing protein 1 (Saccharomyces cerevisiae (strain ATCC 204508 / S288c) (Baker's yeast)) (UniProt P32657). Nature of the test: ScCHD-1 Enzyme Inhibition Assay. Note: in the data most compounds retested in dose-response had high values. The test is classed as functional. As to conditions: 30 µM.
Chain of Chromo domain-containing protein 1 (Saccharomyces cerevisiae (strain ATCC 204508 / S288c) (Baker's yeast)) (P32657 whole entry, the tested form may be a part): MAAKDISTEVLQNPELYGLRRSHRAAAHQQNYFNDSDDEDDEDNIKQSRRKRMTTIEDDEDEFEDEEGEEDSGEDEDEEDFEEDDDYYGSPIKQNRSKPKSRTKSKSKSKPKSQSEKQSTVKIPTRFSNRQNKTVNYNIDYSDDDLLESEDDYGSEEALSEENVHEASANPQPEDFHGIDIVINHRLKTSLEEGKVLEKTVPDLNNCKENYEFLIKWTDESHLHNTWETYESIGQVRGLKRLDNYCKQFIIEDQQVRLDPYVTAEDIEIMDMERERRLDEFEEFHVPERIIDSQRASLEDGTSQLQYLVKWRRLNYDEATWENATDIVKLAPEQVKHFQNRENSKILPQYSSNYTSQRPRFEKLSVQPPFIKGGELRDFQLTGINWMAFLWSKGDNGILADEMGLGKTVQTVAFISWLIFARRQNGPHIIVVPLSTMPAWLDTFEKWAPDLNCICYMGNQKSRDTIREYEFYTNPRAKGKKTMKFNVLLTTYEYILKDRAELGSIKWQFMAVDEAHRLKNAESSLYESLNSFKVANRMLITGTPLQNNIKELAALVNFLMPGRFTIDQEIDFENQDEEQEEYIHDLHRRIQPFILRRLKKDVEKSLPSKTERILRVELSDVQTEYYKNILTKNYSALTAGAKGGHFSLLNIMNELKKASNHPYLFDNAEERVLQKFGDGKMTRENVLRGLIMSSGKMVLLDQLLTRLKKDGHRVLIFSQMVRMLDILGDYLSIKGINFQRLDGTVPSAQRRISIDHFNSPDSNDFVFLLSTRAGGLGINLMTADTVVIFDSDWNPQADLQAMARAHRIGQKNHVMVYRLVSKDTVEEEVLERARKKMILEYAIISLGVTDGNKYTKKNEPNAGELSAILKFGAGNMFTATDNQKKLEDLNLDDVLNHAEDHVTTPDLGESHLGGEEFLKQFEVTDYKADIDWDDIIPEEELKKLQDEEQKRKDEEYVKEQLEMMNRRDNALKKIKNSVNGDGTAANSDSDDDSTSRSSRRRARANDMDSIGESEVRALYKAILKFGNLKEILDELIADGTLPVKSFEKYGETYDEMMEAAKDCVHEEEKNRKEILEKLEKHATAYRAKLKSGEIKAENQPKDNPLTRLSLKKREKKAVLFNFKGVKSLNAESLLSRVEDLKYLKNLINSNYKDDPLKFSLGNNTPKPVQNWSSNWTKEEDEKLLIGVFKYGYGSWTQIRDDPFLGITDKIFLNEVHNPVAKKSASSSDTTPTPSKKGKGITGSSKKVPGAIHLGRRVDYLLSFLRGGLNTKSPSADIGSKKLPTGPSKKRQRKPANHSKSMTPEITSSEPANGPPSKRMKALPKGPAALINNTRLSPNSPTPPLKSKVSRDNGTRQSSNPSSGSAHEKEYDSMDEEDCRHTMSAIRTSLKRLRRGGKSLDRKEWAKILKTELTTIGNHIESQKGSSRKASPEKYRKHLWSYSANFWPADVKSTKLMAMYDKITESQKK

For some of these results: Measured potencies and affinities stand elsewhere.

Chain of Protein translocase subunit SecA (Escherichia coli (strain K12)) (P10408 whole entry): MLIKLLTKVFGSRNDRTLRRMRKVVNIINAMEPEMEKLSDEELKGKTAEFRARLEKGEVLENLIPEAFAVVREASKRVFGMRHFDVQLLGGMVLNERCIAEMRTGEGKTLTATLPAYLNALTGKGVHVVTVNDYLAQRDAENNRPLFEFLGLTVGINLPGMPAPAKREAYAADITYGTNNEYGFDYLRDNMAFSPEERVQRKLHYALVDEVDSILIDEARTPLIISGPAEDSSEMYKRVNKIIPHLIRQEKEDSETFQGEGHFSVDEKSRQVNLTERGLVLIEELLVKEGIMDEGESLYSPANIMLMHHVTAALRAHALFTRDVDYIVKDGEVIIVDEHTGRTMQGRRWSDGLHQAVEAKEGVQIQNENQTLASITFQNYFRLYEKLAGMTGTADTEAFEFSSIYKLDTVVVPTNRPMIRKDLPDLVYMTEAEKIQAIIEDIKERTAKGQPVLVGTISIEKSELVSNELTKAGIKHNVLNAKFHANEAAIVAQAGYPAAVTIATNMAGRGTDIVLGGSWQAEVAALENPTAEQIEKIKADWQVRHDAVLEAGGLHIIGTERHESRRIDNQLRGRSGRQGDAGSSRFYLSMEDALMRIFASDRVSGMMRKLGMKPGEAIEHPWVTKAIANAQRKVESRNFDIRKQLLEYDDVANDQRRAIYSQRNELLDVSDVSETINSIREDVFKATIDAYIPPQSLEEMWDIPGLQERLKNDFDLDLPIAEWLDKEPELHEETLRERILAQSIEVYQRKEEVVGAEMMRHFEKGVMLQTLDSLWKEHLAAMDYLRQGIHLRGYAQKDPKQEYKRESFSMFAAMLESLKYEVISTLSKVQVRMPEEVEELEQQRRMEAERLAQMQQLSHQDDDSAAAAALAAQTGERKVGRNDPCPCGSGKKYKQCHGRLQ

Take `NC(=O)COc1cccc(C(=O)N2CCCC(n3ccnc3)C2)c1` (stereo not drawn): the Percent Effect in [1] was -0.383%; in [2], 0%; in [3] it was -5.3%; in test [4] it was 11.8%; in test [5], 6.41%; in test [6] it was 0.554%. The Percent Effect in [7] was -4.67%; in test [8], -2.06%; in test [9] it was 1.98%; in [10], 11%; in test [11], 2.43%.
`Nc1ncc2c(n1)CN(C1CCCC1)C2=O`: the Percent Effect in test [1] was -4.34%; in test [2], 10.4%; in test [3], -3.73%; in [4] it was 9.11%; in test [5], 4.82%; in test [6], -168%. Moreover, the Percent Effect in test [7] was 19.5%; in test [8] it was -17.3%; in [9], 10.8%; in test [10], 21%; in test [11], 121%.
With `CS(=O)(=O)NC[C@H]1OC[C@@H]2CCN(Cc3ccc(F)cc3)C[C@@H]21`, the Percent Effect in [1] was 0.854%; in test [2] it was 13.3%; in test [3], 2.13%; in test [4] it was -0.611%; in [5] it was -1.74%; in test [6], -27.8%. In addition, the Percent Effect in [7] is 7.35%; in test [8] it was 13.4%; in test [9], 3.12%; in [10], 15%; in [11], -6.75%.
On to `CC(c1nc(C2CC2)no1)N1CCN(CCOCC(F)(F)F)CC1` (stereo not drawn), for which the Percent Effect in test [1] is -1.74%; in test [2], -2.7%; in test [3] it was -7.35%; in [4], 10.2%; in test [5], 1.95%; in [6], -0.185%. Besides, the Percent Effect in test [7] was 1.08%; in test [8], 21%; in test [9], 2.97%; in [10], 11%; in test [11], 1.39%.
Regarding `CN1CCOC(CNCc2nc(-c3ccccc3)cs2)C1` (stereo not drawn), the Percent Effect is -3.28% in [1]; -12.7% in test [2]; -8.45% in [3]; 1.64% in test [4]; 5.95% in [5]; -1.9% in [6]. Also, the Percent Effect in test [7] was 1.39%; in [8] it was -25.8%; in test [9] it was 1.48%; in test [10] it was 1.27%; in test [11], 4.02%.
`CC(=O)NCC1CCN(C(=O)c2csc(-c3ccc(C)cc3C)n2)CC1`: the Percent Effect is -3.29% in [1]; 13.5% in test [2]; 1.21% in [3]; 1.58% in test [4]; 1.58% in test [5]; 0.554% in [6]. The Percent Effect in test [7] was found to be 4.49%; in test [8], 35.7%; in test [9] it was 7.92%; in [10], 23.2%; in test [11] it was 0.867%.
As to `Cc1ccc(C(=O)N2CCCC2c2nnc3n2CCCCC3)o1` (stereo not drawn), the Percent Effect is 0.332% in test [1]; -1.39% in test [2]; 7.46% in test [3]; -3.27% in test [4]; -2.23% in test [5]; -11.9% in [6]. The Percent Effect is 6.84% in test [7]; -2.88% in test [8]; 2.1% in test [9]; -5.13% in test [10]; -1.81% in test [11].
Take `CSCC(CCO)NC(=O)Nc1cc(Br)ccc1C` (stereo not drawn): the Percent Effect turned out to be 0.198% in test [1]; 5.48% in [2]; 11.7% in test [3]; 4.67% in test [4]; 2.35% in [5]; 4.09% in test [6]. For the same compound, the Percent Effect in test [7] was 15.6%; in [8] it was -12%; in [9] it was 1.07%; in test [10], 5%; in [11] it was 106%.
